Compound activity: PubChem, National Center for Advancing Translational Sciences (NCATS)
ClpP mod: qHTS Assay for Activators of ClpP | 340,000 compounds, 1.9% hits | AID 651965, 2013 | Potency, µM (top dose mostly 57.5 µM), for inactives: top-dose activity change, negative = active | ATP-dependent Clp protease proteolytic subunit (Bacillus subtilis (strain 168)), P80244 | purified B. subtilis ClpP, FRET peptide cleavage, 20 min; active = well fitted falling curve with a large enough effect; inconclusive = small, poorly fitted or top-dose-only effect; inactive = no such curve, though single readings can be large or run the other way; note: the source files actives as falling curves though it sought activators and does not explain the sign; nearly all actives have a fitted effect of over 65% in size
Target sequence (P80244 whole entry, looked up): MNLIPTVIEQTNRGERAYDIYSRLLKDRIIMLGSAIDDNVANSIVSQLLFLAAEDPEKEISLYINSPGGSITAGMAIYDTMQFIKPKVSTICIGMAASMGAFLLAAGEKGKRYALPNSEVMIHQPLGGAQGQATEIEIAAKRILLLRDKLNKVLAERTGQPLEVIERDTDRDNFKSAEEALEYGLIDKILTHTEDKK
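Buffer: 100 mM Tris/HCl pH8, 100 mM KCl, 0.05% low protease BSA, 2.5% glycerol, 0.01% Tween-20. ClpP 10 microg/mL final; 20 min RT; delta FRET normalized to ADEP and DMSO controls.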
DT40 TDP1 no CPT: qHTS for Inhibitors of human tyrosyl-DNA phosphodiesterase 1 (TDP1): qHTS in cells in absence of CPT; DT40 Tdp1-/- hTDP1 cells, no CPT, ATP luminescence, 48 h; Potency, µM (highest dose often 46.2 µM), inactives show top-dose activity change, negative = growth inhibition, most hits filed as inhibitors; 420,000 compounds, 15% hits; AID 686978, 2013; note: % is set by controls: 0 for no effect and ±100 for the full control effect; nearly all actives have a fitted effect of over 55% in size
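Readout: luminescence from CellTiter-Glo after 30 min in the dark at RT. Cells: DT40 Tdp1-/- with stable hTDP1, 400/well. Exposure: compounds alone, ≥48 hr, 37 °C.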
DT40 TDP1 CPT: qHTS for Inhibitors of human tyrosyl-DNA phosphodiesterase 1 (TDP1): qHTS in cells in presence of CPT | Potency, µM (series often up to 46.2 µM), inactives show at the highest dose activity change, negative = growth inhibition, actives largely listed as inhibitors | chicken DT40 Tdp1-/-;hTDP1 cells + 20 nM CPT, ATP luminescence, 48 h | 420,000 compounds, 12% hits; note: % is set by controls: 0 for no effect and ±100 for the full control effect; nearly all actives have a fitted effect of over 55% in size
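Chicken DT40 Tdp1-/- cells complemented with human TDP1, 400 cells/well, exposed to compounds plus 20 nM camptothecin for at least 48 h at 37 C; viability read as ATP content by CellTiter-Glo luminescence.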
TDP1 block: qHTS Assay for Inhibitors of Tyrosyl-DNA Phosphodiesterase (TDP1); Tyrosyl-DNA phosphodiesterase 1 (Homo sapiens), Q9NUW8; recombinant TDP1, AlphaScreen DNA substrate cleavage; Potency, µM (doses to about 130 µM), without a hit: at the highest dose activity change, negative = inhibition, hits mostly inhibitors; 350,000 compounds, 0.28% hits; AID 485290, 2010; note: % is set by controls: 0 for no effect and ±100 for the full control effect; nearly all actives have a fitted effect of over 40% in size
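AlphaScreen read-out: signal falls as enzyme removes the 3' tyrosine-FITC from a 5'-biotinylated DNA oligo (15 nM, 5 min, RT). Enzyme was E. coli-made recombinant Tdp1 at 1 nM, exposed to compound for 15 min beforehand; beads 10 ug/ml, 10 min.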
Numbers without * were called inactive; u = inconclusive; x = not tested or not shown; [ ] = remark or other dose. This is a sample that favours compounds with a hit; in the whole collection about 17% have one here. Unless noted, calls come from the whole dose curve; as a rule, active = well fitted curve in the direction sought with a large enough effect; inconclusive = small, poorly fitted or top-dose-only effect, or another doubt; inactive = no such curve, though single readings can be large; an effect the other way counts as inactive or inconclusive. Potency is the fitted concentration of half-maximal effect.

SMILES	ClpP mod	DT40 TDP1 no CPT	DT40 TDP1 CPT	TDP1 block
C[C@@H]1CN([C@@H](C)CO)S(=O)(=O)c2ccc(Br)cc2O[C@H]1CN(C)C(=O)c1ccc2c(c1)OCO2	-1%	23µM*	23µM*	x
CC(=O)c1ccc(NC(=O)c2noc3c2CSc2ccccc2-3)cc1	-3%	9.2µM*	15µM*	0%
Cn1/c(=N\NC(=O)C2CCCCC2)sc2ccccc21	14µM*	8%	3%	6%
CC(C)NC(=O)N(C)C[C@H]1Oc2c(NC(=O)Nc3ccc(C(F)(F)F)cc3)cccc2C(=O)N([C@H](C)CO)C[C@@H]1C	-1%	18µM*	u	1%
COc1ccc(S(=O)(=O)N2CCC3(CC2)OCCN3S(=O)(=O)c2c(C)cc(C)cc2C)cc1	1%	8.2µM*	13µM*	x
C=COc1ccc(N2C(=O)c3ccccc3OC2C)cc1 (stereo unspecified)	-2%	21µM*	u	x
CCCN1CNc2c(c(=O)[nH]c(=S)n2CCc2ccc(C)c(C)c2)C1	-5%	u	u	1%
C[n+]1c(-c2ccccc2)cc2c(=Cc3ccccc3)c3ccccc3n21	-7%	0.52µM*	0.52µM*	x
Cc1ccc(/C=C/C(=O)NCCc2cccc(Cl)c2)o1	-2%	18µM*	10µM*	x
CCCCN(CCCC)C(=O)/C=C/c1cccc([N+](=O)[O-])c1	-1%	16µM*	u	3%
COc1ccc(C)cc1-n1nnnc1SCC(=O)NC1CCS(=O)(=O)C1 (stereo unspecified)	1%	15%	-6%	0%
COc1cc(Cl)c(NC(=O)CCS(=O)(=O)c2ccc3c(c2)NC(=O)CO3)c(OC)c1	0%	-16%	13%	2%
Cc1cccn2c(=O)c3cc(C(=O)NCc4ccccc4)c(=N)n(CCCN4CCOCC4)c3nc12	3%	u	u	x
C=CCOn1c(=O)c(-c2ccc(OC)cc2)[n+]([O-])c2ccccc21	-1%	-20%	-9%	2%
CCC(CO)Oc1cc(NC(=O)c2ccc(OC)cc2)c2ncn(C(C)C)c2c1 (stereo unspecified)	0%	u	18µM*	-3%
Cc1nc(NCc2ccccc2)c2nc(-c3ccccc3)n(CCN(C)C)c2n1	x	x	x	9%
CCc1ccc(C(O)(C(C)C)C(CN2CCOCC2)c2ccccc2)cc1 (stereo unspecified)	0%	16µM*	16µM*	x
c1ccc(-n2cnc3cc(NCc4ccco4)ccc32)cc1	0%	u	u	9%
COc1cc(-c2ccno2)ccc1S(=O)(=O)N1CCN(c2ccc(F)cc2)CC1	0%	7.3µM*	u	8%
CC(=O)c1c(C)[nH]c(C(=O)OCC(=O)Nc2cccnc2Cl)c1C	x	u	u	0%
CC(=O)Nc1nnc(-c2ccc3c(c2)CCCC3)o1	-16%	u	-18%	1%
O=C(NCc1ccccn1)C1CN(S(=O)(=O)c2ccccc2)CCN1S(=O)(=O)c1ccccc1 (stereo unspecified)	x	-9%	8%	0%
C1=C(CCNc2ncnc3nc[nH]c23)CCCC1	0%	15µM*	13µM*	3%
COC(=O)c1cccc(C(=O)N2CCCC(CCC(=O)N(C)CCc3ccccn3)C2)c1 (stereo unspecified)	0%	9%	-21%	0%
COc1ccc(C)cc1NC(=O)c1cc(S(=O)(=O)N2CCCCC2)ccc1N1CCOCC1	u	u	u	0%[56.1 µM]
SMILES	ClpP mod	DT40 TDP1 no CPT	DT40 TDP1 CPT	TDP1 block
CCc1cc(Cn2nc(-c3ccccc3)cc2C(=O)NCc2cccc(Br)c2)on1	1%	16µM*	u	-5%
O=C(c1ccc(S(=O)(=O)N2CCc3ccccc3C2)cc1)N1CCCCC1	-3%	26µM*	u	-5%
CCOc1ccccc1CNC(=O)c1ccc(NC(=O)C2=CSCCO2)cc1	-2%	23µM*	u	3%
CC[C@@H]1CC=C[C@H]2[C@H]1C(=O)N(Cc1ccccc1)[C@H]2c1ccc(C(F)(F)F)cc1	-5%	u	15µM*	-1%
COc1ccc(CN2C(=O)NC3(CCCCCC3)C2=O)cc1F	1%	15µM*	16µM*	6%
CC(C)C(O)(c1ccccc1)C(CN1CCOCC1)c1ccccc1 (stereo unspecified)	0%	u	u	x
Cc1ccc(C(=O)c2cn(Cc3cccc(C)c3)c3nc(C)ccc3c2=O)cc1	4%	21µM*	u	2%
CC(=O)Nc1cccc(Oc2ncnc3scc(-c4ccccc4)c23)c1	x	10µM*	u	3%
O=C(CCCOc1ccc(Cl)cc1Cl)N/N=C/c1cccc([N+](=O)[O-])c1	0%	-25%	u	-3%
COC(=O)c1ccc2c(c1)N(Cc1ccccc1)C(=O)c1ccccc1S2(=O)=O	1%	u	16µM*	3%
O=C(COC(=O)[C@@H]1CCCN1S(=O)(=O)c1ccc(Cl)cc1)NCC(F)(F)F	7%	-12%	-2%	6%
COc1ccc2[nH]c(C(O)C(O)c3nc4c(OC)c(OC)ccc4[nH]3)nc2c1OC (stereo unspecified)	-4%	0.28µM*	1µM*	x
Cc1sc2ncnc(NCC3CCCO3)c2c1C (stereo unspecified)	-6%	9.2µM*	16µM*	4%
COc1ccc(OC)c(NC(=O)C(C)n2c(=O)c(-c3ccccc3NC(C)=O)nc3ccccc32)c1 (stereo unspecified)	-3%	u	23µM*	0%
COC(=O)[C@@]12CCCCN1[C@H](c1ccc(-c3ccc(C(C)=O)cc3)cc1)[C@@H]1C(=O)N(C)C(=O)[C@@H]12	-1%	23µM*	15µM*	2%
CCN1C(N(C)C)=NC[C@@H]1Cc1ccccc1	-1%	-12%	0%	-5%
CC(C)(C)[C@@H]1CCC(=O)N(CC[C@H](N=[N+]=[N-])c2ccccc2)CC1	1%	18µM*	u	x
